Source: PubChem BioAssay (National Center for Advancing Translational Sciences (NCATS))
ATXN2 expr inh: reduces ATXN2 reporter expression in HEK-293 cells; HEK-293 ATXN2-luciferase reporter, luminescence, 24 h; Potency, µM (titrated, usually from 57 µM), for the others: top-dose activity change, negative = inhibition, actives largely listed as inhibitors; hit rate 0.72% among 360,000; AID 1745845; also: % is scaled to controls: 0 for no effect and ±100 for the full control effect; nearly all actives have a fitted effect of over 55% in size
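qHTS (up to 57 uM final) was run with 24 h compound exposure of reporter cells at 37 °C. Each well was multiplexed: SteadyGlo luminescence measured ATXN2-luciferase expression after a fluorogenic Gly-Phe-AFC viability readout (25 uM final).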
KB-3-1 tox: kills parental KB-3-1 adenocarcinoma cells. KB-3-1 viability, CellTiter-Glo ATP luminescence, 72 h. Potency, µM (series often up to 46.1 µM), usual class: cytotoxic. hit rate 1.4% among 400,000; also: % is scaled to controls: 0 for no effect and ±100 for the full control effect; nearly all actives have a fitted effect of over 60% in size
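Cytotoxicity in the drug-sensitive parental line KB-3-1 was scored as loss of CellTiter-Glo luminescence following 72 h incubation with compound. Values come from curve fitting of normalized concentration-response data.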
S2 tox: viability counter-screen for ATXN expression inhibitors | hit rate 0.49% among 400,000 | AID 651635 | S2 cells (HEK-293 line with an ATXN2-luciferase reporter) viability, CellTiter-Fluor protease fluorescence, 24 h | Potency, µM (highest dose often 56.7 µM), most hits filed as cytotoxic; also: nearly all actives have a fitted effect of over 40% in size
HepG2 viability: kills HepG2 cells in TGF-b inhibitor counter-screen. AID 588856. Potency, µM (titrated, usually from 46.1 µM), for the others: at the highest dose activity change, negative = cytotoxicity, usual class: cytotoxic. HepG2 CAGA-GFP viability, ATP luminescence, 18 h. hit rate 0.76% among 410,000
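HepG2 CAGA-GFP cells (1000/well, DMEM with 1% FBS) received compound, then TGF-beta at 500 pg/mL final, and were incubated 18 hours at 37 degrees C. Viability was read by CellTiter-Glo luminescence. Media-only wells were set as complete cell-killing and DMSO as no toxicity.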
KB-V1 cytotox: kills drug-selected multidrug resistant KB-V1 cells; AID 1347076; Potency, µM (top dose mostly 46.1 µM), hits mostly cytotoxic; hit rate 3.4% among 400,000; KB-V1 MDR cells viability, CellTiter-Glo, 72 h; also: % is scaled to controls: 0 for no effect and ±100 for the full control effect; nearly all actives have a fitted effect of over 60% in size
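Following 72 h at 37 degrees C with compound, KB-V1 cell viability was read by CellTiter-Glo luminescence, medium being phenol-red-free DMEM plus 10% FBS; concentration-response parameters came from normalized, curve-fitted qHTS data.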
TGFb SMAD3 inh: blocks TGF-b signaling | HepG2 CAGA-GFP TGF-b/SMAD3 reporter, GFP fluorescence, 18 h; TGF-beta stimulated, 500 pg/mL final | Potency, µM (top dose mostly 46.1 µM), for the others: top-dose activity, negative = inhibition, hits mostly inhibitors | hit rate 1.2% among 410,000; also: % is scaled to controls: 0 for no effect and ±100 for the full control effect; nearly all actives have a fitted effect of over 65% in size
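HEPG2 CAGA-GFP, 1000 cells/well; 2 h settle, 37 C; cpd via pin tool; TGF-b 500 pg/mL final; 18 h, 37 C; GFP imaging ex488/em500-530; %Activity normalised to -TGF-b and +DMSO controls; CRC fit, curve class.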
The depositor's hits bear a star; i = inactive; ? = inconclusive; nt = not tested or not shown; [ ] = another dose, or the depositor's remark. Shown are actives, neighbours in structure and some others; about 5.9% of the full set was active somewhere. Calls follow the shape of the dose curve; as a rule, active = well fitted curve in the direction sought with a large enough effect; inconclusive = small, poorly fitted or top-dose-only effect, or another doubt; inactive = no such curve, though single readings can be large; an effect the other way counts as inactive or inconclusive. Potency is read from the fitted curve at half-maximal effect.

SMILES | ATXN2 expr inh | KB-3-1 tox | S2 tox | HepG2 viability | KB-V1 cytotox | TGFb SMAD3 inh
CCCOc1ccc(-c2nn(-c3ccccc3)cc2/C=C2\SC(N)=NC2=O)cc1 | -18%[11.3 µM] | i | nt | 6% | i | 1%
COc1cc(Nc2nc3ccccc3nc2NS(=O)(=O)c2ccc(NC(=O)c3ccc(C)c(OC)c3)cc2)cc(OC)c1 | 6% | nt | nt | nt | nt | nt
O=C(Cc1cnn(-c2ccccc2)c1)c1ccc(O)c(O)c1O | 19% | ? | i | -11% | i | -8%
COc1ccc(CNc2oc(/C=C/c3cc(OC)c(OC)c(OC)c3)nc2C#N)cc1 | nt | nt | nt | -37% | nt | ?
Cc1ccc(C(=O)CSc2nnc(COc3ccccc3)o2)cc1 | -6% | i | i | 6.3µM* | i | -5%
c1ccc(C2=NNC(=NC3CC3)SC2)cc1 | ? | ? | i | 7.1µM* | i | 4%
CCC(C)c1ccc(S(=O)(=O)N2CCN(CC(O)CN3CCOCC3)CC2)cc1 (stereo not given) | 5% | i | i | -1% | 5.8µM* | 0%
CCc1noc(C)c1C(=O)OCC(=O)Nc1nc(-c2ccc(F)c(F)c2)cs1 | -15% | i | ? | -21% | 2.9µM* | -11%
COc1ccc(-c2nc3sc(CCNC(=O)c4cccc(C(F)(F)F)c4)c(C)n3n2)cc1 | 23% | i | i | -31% | i | -22%
O=C(Nc1nccs1)[C@@H]1CC=C[C@@H]2CCN(Cc3ccc(Cl)c(Cl)c3)C(=O)[C@@H]21 | nt | i | nt | -22% | ? | -23%
O=C(NC(=S)Nc1ccc(N2CCCCC2)c(Cl)c1)c1ccc2c(c1)OCCO2 | ? | 1.2µM* | ? | -26% | ? | -15%
CC(Sc1ccc(Cl)cc1)C(=O)Nc1ccccc1-c1ccccc1 (stereo not given) | -10% | i | i | -8% | ? | -6%
Cc1cc(=O)n(C)c(=O)n1CCCCCOc1cccc([N+](=O)[O-])c1 | -11% | i | i | -15% | 8.2µM* | 2%
COC(=O)c1c(NC(=O)c2c(OC)cccc2OC)sc2c1CCCC2 | -4% | i | i | -34% | i | ?
CCOC(=O)c1sc2ncn(CC(=O)Nc3ccc(C)cc3C)c(=O)c2c1C | 4% | i | i | -22% | ? | 0%
COc1ccc2nc(N3CCCC3)c(C#N)cc2c1 | 1% | i | nt | -13% | 13µM* | 45%
O=C(CSc1nccn1Cc1ccccc1)Nc1ccc2c(c1)OCCO2 | nt | nt | nt | -22% | nt | -27%
C=CCN(c1ccccc1)S(=O)(=O)c1cccc(C(=O)N2CC(C)CC(C)C2)c1 (stereo not given) | -13% | ? | ? | -2% | 7.3µM* | -38%
Cc1ccc(S(=O)(=O)Nc2cccc(C(=O)NCc3cccnc3)c2)cc1F | -12% | 7.3µM* | i | -23% | i | ?
O=C1CCc2cc(S(=O)(=O)Nc3cccc(B(O)O)c3)ccc2N1 | nt | i | nt | nt | i | nt
COc1ccc(-c2cc(C(=O)N3CC4(C)CC3CC(C)(C)C4)no2)cc1 (stereo not given) | -5% | ? | i | 1% | i | 6%
NC(Cc1ccc(C(F)(F)F)cc1)c1csc(Nc2nccc(C(F)(F)F)n2)n1 (stereo not given) | ? | ? | i | -105% | 23µM* | ?
O=[N+]([O-])c1ccc(OCc2cnc(Cl)s2)c([N+](=O)[O-])c1 | 23% | 6.5µM* | i | 0% | 1.2µM* | 6%
Cc1c(C(=O)Nc2ccccn2)oc2ccccc12 | 68% | i | i | -21% | 10µM* | -1%
CCCSc1nnc2c(n1)OC(CC)N(C(C)=O)c1ccccc1-2 (stereo not given) | 5% | i | i | 1% | i | -10%
SMILES | ATXN2 expr inh | KB-3-1 tox | S2 tox | HepG2 viability | KB-V1 cytotox | TGFb SMAD3 inh
CC(C)n1ncc2c(C(=O)Nc3cccc(S(=O)(=O)N(C)C)c3)cc(C3CC3)nc21 | -12% | ? | i | -37% | 8.2µM* | -28%
CC1(C)CCc2cc(-c3ccn(S(=O)(=O)c4ccccc4Cl)n3)ccc2O1 | 66% | i | i | -25% | ? | 2%
CCOC(=O)Cn1nc(Cc2ccccc2)c2ccccc2c1=O | -1% | i | i | -2% | i | 0%
CCOc1cc(OCC)cc(C(=O)Nc2cccc(-c3nc4ccccc4[nH]3)c2)c1 | -35% | i | ? | 14µM* | ? | ?
O=C(Nc1ccc(F)cc1F)c1cc(CN2CCOCC2)on1 | 1% | i | i | 2% | i | -5%
CCCN(CCC)S(=O)(=O)c1ccc(C(=O)OCCN2C(=O)c3cccc4c(N5CCOCC5)ccc(c34)C2=O)cc1 | 1% | i | nt | -2% | 15µM* | 16%
C#CCNC(=O)C[C@@H]1C[C@@]2(C(=O)OC)CC(C)(C)CC=C2N(Cc2ccco2)C1=O | nt | i | nt | nt | ? | nt
ClC(Cl)(c1nnnn1-c1ccccc1)c1nnnn1-c1ccccc1 | ? | i | ? | 11µM* | i | ?
Cc1ccc(NC(=O)c2sc3ccccc3c2Cl)cc1 | nt | nt | nt | -13% | nt | -9%
CCOC(=O)c1sc(C)c2c1NC1(CCCCC1)NC2=O | 16% | i | i | -20% | i | -14%
CCc1cc(C(=O)Cc2cnn(-c3ccccc3)c2)c(O)cc1O | -5% | i | i | -71% | 23µM* | ?
CC(O)(CS(=O)(=O)Cc1ccccc1)C(=O)Nc1ccc(C(F)(F)F)cc1 (stereo not given) | -8% | i | i | -13% | 21µM* | 7%
CCOC(=O)c1c(C)[nH]c(C(=O)CN2C(=O)C(=O)N(CC(C)C)C2=O)c1C | -12% | i | i | -19% | i | -1%
Cc1ccccc1[C@@]1(C)ON(c2ccccc2C(F)(F)F)C1=O | ? | ? | ? | 1% | i | ?
O=C(Nc1ccc(Cl)cn1)c1cccc(S(=O)(=O)N2CCOCC2)c1 | 6% | i | i | 18% | 21µM* | -6%
